These results are taken from PubChem BioAssay.

Each structure is given as a SMILES string. Activity calls are given as the source filed them. Cut-off read from the data, not from the text of the source: active = inhibition above about 28%; inactive = the rest.

This test in a line: StAR promoter reporter inhibitors, counter-screen for LRH-1 inverse agonist project, cell-based, luminescence, high throughput (AID 651611). Particulars: StAR promoter luciferase reporter counterscreen, at 3.6 µM, hits give high values.
With `CCc1ccccc1NC(=O)CSc1nnc([C@@H](NC(=O)OC(C)(C)C)C(C)C)o1`, the inhibition was 5.95% (inactive).

As to `COc1ccc(C2(C)NC(=O)N(CC(=O)NCCC3=CCCCC3)C2=O)cc1OC` (stereo not given), the inhibition is 7.18% (inactive).

Consider `CCOc1ccc(NC(=O)CN2CCN(CC(=O)Nc3ccc(OC)cc3)CC2)cc1`, for which the inhibition was 9.49% (inactive).

For the compound `COc1cccc(C2c3cc4c(cc3OC(N3CCCC3)C2C)OCO4)c1O` (stereo not given), the inhibition is 55% (active).

In the case of `CC1Cc2ccccc2N1C1=CC(=O)CC(C)(C)C1` (stereo not given), the inhibition was 21.4% (inactive).

As for `CCCc1cc(NCC2CCCO2)n2c(nc3ccccc32)c1C#N` (stereo not given), the inhibition was -0.55% (inactive).

Turning to `COc1cccc2c1C(=O)c1c(O)c3c(c(O)c1C2=O)C[C@@](O)(C(C)=O)C[C@@H]3O[C@H]1C[C@H](N)[C@H](O)[C@H](C)O1`, the inhibition was 76.5% (active).

As for `CCCCCc1ccc(OCCCC[n+]2ccc(C)cc2)c(CCCCC)c1`, the inhibition was 21.4% (inactive).

As for `COc1ccc(/C=N/OCC(=O)NC(c2ccccc2)c2ccccc2)cc1OC`, the inhibition was 30.5% (active).

With `COc1cc(NC(=O)c2ccc([N+](=O)[O-])o2)ccc1NC(=O)c1ccco1`, the inhibition was 28.8% (active).

As for `CC(C)NC(=O)N1Cc2cc(C(=O)NC3CCCCC3)nc(-c3cccc(-c4cccnc4)c3)c2[C@@H]1CCO`, the inhibition is 27.6% (inactive).

Turning to `CCN(Cc1ccccc1)c1ccc(/C=N/N2CCOCC2)cc1`, the inhibition was -41.2% (inactive).

As for `CC(C)n1c(SCC(=O)Nc2ccc(N3CCOCC3)cc2)nnc1-c1ccco1`, the inhibition was 4.53% (inactive).

As to `C/C(=N\NC(N)=S)c1ccc(Cl)s1`, the inhibition was 16.8% (inactive).

As for `CCNc1cc(N2CCCC2)ccc1[N+](=O)[O-]`, the inhibition was 10.6% (inactive).

As for `COc1cc(-c2cnc3c(NC=O)cc(-c4cccc(NC(C)=O)c4)cn23)cc(OC)c1OC`, the inhibition is 62.9% (active).

As for `Cc1ccc2cccc(OCC(=O)NCCC3=CCCCC3)c2n1`, the inhibition is 8.76% (inactive).

With `Nc1nc2ccc(Cl)cc2cc1C(=O)NCc1ccc(Oc2ccccc2)cc1`, the inhibition was 14.7% (inactive).

Consider `Clc1ccccc1-c1nc(N/N=C/c2cccnc2)c2ccccc2n1`, for which the inhibition was 6.03% (inactive).

On to `COc1ccc2nc(N3CCN(C(=O)c4ccc([N+](=O)[O-])o4)CC3)sc2c1`, for which the inhibition is 0.52% (inactive).

As to `CCOc1cc(/C=N/Nc2nnc(C)n2N)ccc1O`, the inhibition is -6% (inactive).

For `COc1ccc(C2=Nn3c(nnc3-c3ccccc3F)SC2)cc1OC1CCOC1` (stereo not given), the inhibition is 56.2% (active).

With `O=C(COC(=O)c1ccccc1O)Nc1ccc(N2CCOCC2)cc1`, the inhibition was 0.71% (inactive).

As to `O=C(Nc1ccc(N2CCN(C(=O)c3ccccc3)CC2)cc1)c1ccc([N+](=O)[O-])o1`, the inhibition is 22.4% (inactive).

With `CNC(=O)c1cccc(NC(=O)c2cc(-c3ccccc3)nc3c2cnn3C(C)C)c1`, the inhibition is 29.4% (active).

`CCCc1cc(=O)oc2cc(C)cc(OCC(=O)Nc3ccccn3)c12`: the inhibition is 2.99% (inactive).

Take `Nc1nc2ccccc2cc1C(=O)NCc1ccc(-c2ccccc2)cc1`: the inhibition is 24.6% (inactive).

With `CC1CC(=Cc2ccc(N)cc2)C(=O)O1` (stereo not given), the inhibition was -13.5% (inactive).

`COc1ccc(NC(=O)CS(=O)(=O)c2ccc(C)cc2)c(OC)c1`: the inhibition is 17% (inactive).

For the compound `CCCc1cc(=O)oc2cc(OCC(=O)NCCc3c[nH]c4ccc(OC)cc34)ccc12`, the inhibition was 6.12% (inactive).

On to `CN1CCN(c2ccccc2NC(=O)c2ccc(-c3cccc([N+](=O)[O-])c3)o2)CC1`, for which the inhibition is 11.9% (inactive).

`COc1ccc(CNC(=O)c2sc(=O)n(Cc3ccc(-c4ccccc4)cc3)c2C)cc1OC`: the inhibition is 26% (inactive).

Turning to `Cc1ccc(Cl)cc1N1CCN(C(=O)C(C)n2ncn3cccc3c2=O)CC1` (stereo not given), the inhibition is 7.03% (inactive).

For `Cc1sc2ncnc(NCCc3ccc(S(N)(=O)=O)cc3)c2c1C`, the inhibition is 14.7% (inactive).

In the case of `COc1ccc(N2CCN(C(=O)CSc3nc4ccccc4c(=O)[nH]3)CC2)cc1`, the inhibition was 12.5% (inactive).

Consider `COc1cc(NC(=O)Cn2ccsc2=N)c(C)cc1[N+](=O)[O-]`, for which the inhibition is 11.8% (inactive).

Turning to `Cc1cccc(C(=O)N[C@H](C(=O)Nc2ncc(C)s2)C(C)C)c1`, the inhibition was 35.8% (active).

On to `OC[C@@H]1CN(Cc2ccc(-c3ccccc3)cc2)C[C@H](n2cnc3c(NC4CCC4)ncnc32)O1`, for which the inhibition was 16.5% (inactive).

For the compound `Cc1cc(C)c2c(NC(=O)CCl)nn(C)c2n1`, the inhibition was 46.8% (active).

For `OCC1OC(n2cnc3c(/C=C(\O)c4ccccc4)ncnc32)C(O)C1O` (stereo not given), the inhibition is -32.8% (inactive).
